According to paper PMC4336329 (PLoS ONE, 2015):
The campaign covered roughly 310,000 compounds. About 14,000 (4.5%) showed an effect of 50% or more. The effect is printed as a negative number. This excerpt belongs to a sample that is enriched for strong results.

These compounds were tested against human ether-à-go-go-related gene (hERG) potassium channel (human, UniProt Q12809) (assay: primary screen, population patch clamp on CHO cells stably expressing hERG; higher = less effect of the substance).
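Note: peak tail current of the secondary pulse compared with the same well before compound.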

Sequence of human ether-à-go-go-related gene (hERG) potassium channel (Q12809 whole entry, looked up): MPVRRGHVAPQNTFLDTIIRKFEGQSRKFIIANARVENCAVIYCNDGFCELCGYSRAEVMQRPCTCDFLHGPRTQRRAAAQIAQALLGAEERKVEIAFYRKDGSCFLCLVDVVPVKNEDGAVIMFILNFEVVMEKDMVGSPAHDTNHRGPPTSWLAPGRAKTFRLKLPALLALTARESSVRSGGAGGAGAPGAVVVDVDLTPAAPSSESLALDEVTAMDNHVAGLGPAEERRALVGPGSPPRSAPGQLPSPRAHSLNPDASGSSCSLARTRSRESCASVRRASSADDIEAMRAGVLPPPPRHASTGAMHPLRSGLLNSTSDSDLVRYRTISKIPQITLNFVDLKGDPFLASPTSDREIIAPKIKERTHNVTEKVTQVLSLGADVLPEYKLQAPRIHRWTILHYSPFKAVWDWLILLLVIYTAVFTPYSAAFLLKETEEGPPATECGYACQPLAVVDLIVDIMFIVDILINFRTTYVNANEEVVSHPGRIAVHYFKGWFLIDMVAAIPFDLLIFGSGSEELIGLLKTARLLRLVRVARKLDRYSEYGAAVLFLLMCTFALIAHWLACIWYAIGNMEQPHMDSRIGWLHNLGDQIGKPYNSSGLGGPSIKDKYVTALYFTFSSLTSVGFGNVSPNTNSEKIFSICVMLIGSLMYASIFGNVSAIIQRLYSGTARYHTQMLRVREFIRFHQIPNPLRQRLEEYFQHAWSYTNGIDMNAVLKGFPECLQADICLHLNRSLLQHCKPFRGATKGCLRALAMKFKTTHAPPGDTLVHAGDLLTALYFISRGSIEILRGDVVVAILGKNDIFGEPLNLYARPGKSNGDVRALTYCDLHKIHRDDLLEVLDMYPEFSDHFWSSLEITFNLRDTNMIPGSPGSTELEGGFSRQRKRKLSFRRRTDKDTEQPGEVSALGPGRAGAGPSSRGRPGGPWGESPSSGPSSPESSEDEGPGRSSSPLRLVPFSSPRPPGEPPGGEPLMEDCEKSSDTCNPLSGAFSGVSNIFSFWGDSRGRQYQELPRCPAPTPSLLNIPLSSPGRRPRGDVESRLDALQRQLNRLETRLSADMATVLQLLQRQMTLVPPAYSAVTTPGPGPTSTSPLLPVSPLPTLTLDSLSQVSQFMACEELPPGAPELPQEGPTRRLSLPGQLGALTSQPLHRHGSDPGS

Compound | hERG current change (%, negative = inhibition) at 10uM
CCn1nc(NS(=O)(=O)c2ccc([N+](=O)[O-])cc2)c2cc3ccccc3nc21 | 19.3%
Cc1ccc2nc(N(CCN(C)C)C(=O)c3ccc4ccccc4c3)sc2c1.Cl | 15.9%
Cn1c(CC(=O)Nc2ccccc2)nnc1SCC(=O)NC1=NCCS1 | 12.7%
S=c1[nH]nc(-c2ccncc2)n1/N=C/C(Cl)=C\c1ccccc1 | 23.3%
O=C(c1ccc(F)cc1Cl)N1CCN(CCc2ccccc2)CC1 | -44%
COc1ccc(CN(C)C(=O)Cc2ccc(OC)c(S(=O)(=O)N3CCOCC3)c2)cc1 | -20.4%
CC(C)OCCCn1c(=NC(=O)c2ccncc2)c(C#N)cc2c(=O)n3ccccc3nc21 | -74.2%
CCN1CCN(CCCCSc2ccccc2)CC1.O=C(O)C(=O)O | -28.3%
CN1CCN(Cc2cc(=O)oc3ccc(Cl)cc23)CC1 | -16.7%
N#CC1(CCCN2CCCCC2)c2ccccc2CCc2ccccc21.O=C(O)C(=O)O | -52.7%
COc1ccccc1CN1CC(C(=O)N2CCCCO2)CCC1=O (centres unmarked) | -65.7%
NC(=O)c1sc2nc3c(cc2c1N)CCC3 | 8.92%
COc1ccc(C2c3ccc(O)cc3Oc3ncn(CCN4CCOCC4)c(=N)c32)cc1 (centres unmarked) | -28.1%
Nc1cc2c(cc1[N+](=O)[O-])OCCO2 | 5.64%
O=C(Nn1cnc2ccccc2c1=O)c1ccccc1 | 12.7%
Cc1cc(F)ccc1NC(=S)NC1CCCC1 | 17.9%
COc1ccc(-c2cc(C)nc(SCC(=O)c3cccc([N+](=O)[O-])c3)n2)cc1 | 0.439%
Cc1noc(C)c1S(=O)(=O)N1CCC(C(=O)N2CCN(c3ccc(Cl)cc3)CC2)CC1 | -51.7%
Cn1ncc([N+](=O)[O-])c1C(=O)Nc1nc2ccccc2n1CCN1CCCCC1 | -25.1%
C=CCNc1nc(NCCN2CCOCC2)nc(OC)n1 | -4.89%
CCCNC(=O)c1ccc(N2CCC3(CC2)CC(c2ccccc2)=NO3)c(NC(=O)c2cccc(OC)c2)c1 | -68.6%
O=[N+]([O-])c1ccc(Sc2ncc3ccccn23)nc1 | -51.6%
COc1ccc2nc(C)cc(N/N=C/c3ccc(F)cc3)c2c1 | 0.337%

Compound | hERG current change (%, negative = inhibition) at 10uM
COc1ccc(C)cc1Nc1nc(N)c2ccccc2n1.Cl | -12.8%
O=S(=O)(c1cccs1)N1CCN(c2ccc(F)cc2)CC1 | -43.1%
COc1cccc(NC(=O)c2ccccc2-c2ccccc2C(=O)O)c1 | 10.1%
CCOC(=O)CNC(=O)CSc1nnc(NC(=O)c2ccc3c(c2)OCO3)s1 | 3.8%
O=C(NCCCN1CCCCC1)C1CC(=O)N(CCc2ccccc2)C1 (centres unmarked) | 12.3%
CN(C)Cc1nnnn1-c1cccc(-n2nnnc2CN(C)C)c1 | 12.3%
O=C(CSC1=NCCS1)NC(NC(=O)CSC1=NCCS1)c1ccccc1 | 18.6%
O=S(=O)(c1ccccc1)N1CCN(c2ccnc3cc(Cl)ccc23)CC1 | -84%
COc1cc2c(cc1OC)CN(C(=S)Nc1ccc(OC(F)F)cc1)CC2 | -38.8%
Cc1ccc(CN(CC(=O)NCc2ccc3c(c2)OCO3)C(=O)c2csnn2)cc1 | -50.5%
COC(=O)c1[nH]c2ccc(F)cc2c1NS(=O)(=O)c1ccc(F)c(C)c1 | 0.344%
Cc1ccc(NC(=O)CCN2CCc3ccccc3C2)cc1.Cl | -60.8%
COC(=O)c1ccccc1NC(=S)N1CCN(C2CCCCC2)CC1 | -22.4%
C/C(CC(=O)Nc1ccccn1)=N\NC(=O)c1ccccc1O | 6.73%
Cc1ccc(C)c2[nH]c(=O)c(C(c3nnnn3CCc3ccccc3)N3CCOCC3)cc12 (centres unmarked) | -59.4%
CC(C)CNC(=O)c1ccccc1-c1ccccc1C(=O)O | 19.5%
CC(=O)N(CN1C(=O)CCC1=O)c1cccc(Cl)c1 | -17%
O=C(NC1CCN(Cc2ccccc2)CC1)c1cccc(Br)c1 | -63.8%
CC(OC(=O)C1CCCC1)C(=O)Nc1ncc(Cl)cc1Cl (centres unmarked) | -2.36%
COCCN1C(=O)CS/C1=C(/C#N)C(=O)NCc1ccco1 | -7.92%
CC1=NNC(=O)C1CCC(=O)N/N=C(\C)c1ccccc1 (centres unmarked) | 28.3%
CC(C)(C)CN1CCN(CC#Cc2ccccc2)CC1CCO (centres unmarked) | 0.803%
Cc1[nH]c2ccccc2c1C(=O)CN1CCSCC1 | 5.84%

Compound | hERG current change (%, negative = inhibition) at 10uM
COc1cccc(OC)c1C(=O)Nc1ccccc1N1CCCCC1 | -17.4%
COc1ccc(/C=C2/SC(=O)N(CCNC(=O)C3CCCN3C(=O)c3cccs3)C2=O)cc1 (centres unmarked) | -22.8%
O=[N+]([O-])c1ccc(NCc2ccccn2)nc1 | -5.06%
Cc1cc(OCCCN2CCN(Cc3ccccc3)CC2)ccc1[N+](=O)[O-].O=C(O)C(=O)O | -71.5%
COc1cc2c(C(=O)N3CCN(C)CC3)c(C)n(C)c2cc1Br | -9.17%
Cc1ccc(OS(=O)Nc2cccc3nccnc23)cc1 (centres unmarked) | -18.6%
Cn1c(N)c(S(=O)(=O)N2CCCC2)c(=O)n(C)c1=O | 26.2%
CCn1cc(C(=O)O)c(=O)c2cc(Br)ccc21 | -46.7%
CCOC(=O)N1CCN(CC(=O)Nc2nc3ccccc3s2)CC1 | -35.5%
COC(=O)C1=C(C)N(c2cccc3ccccc23)C(=O)C1 | -6.64%
COc1ccc(CCNC(=O)COC(=O)C2CCCCC2)cc1 | 7.11%
N#C/C(=C\C=C\c1ccccc1)C(=O)NCc1ccco1 | -3.85%
Cc1noc(C)c1CSCC(=O)OCC(=O)N1CC(=O)Nc2ccccc21 | -72.4%
Cc1ccc(-c2csc3ncnc(N4CCN(c5ccccc5O)CC4)c23)cc1 | 25.8%
C=CCN(CC=C)C(=S)NC(=O)/C=C/c1ccc(C)cc1 | 8.14%
COc1cccc(C(=O)N2CCN(C3CCCCC3)CC2)c1.O=C(O)C(=O)O | -13.5%
CCN(Cc1cnn(C)c1)C(=O)c1ccc(OC2CCN(S(=O)(=O)N(C)C)CC2)cc1 | 19.1%
CCOC(=O)CSc1nnc(-c2ccccc2NC(=O)c2ccccc2)o1 | 12.2%
CN(C)S(=O)(=O)c1cccc(-c2nn(-c3ccccc3)cc2/C=C(/C#N)C(=O)NCc2ccco2)c1 | -26.9%
Cc1ccc(-c2nnc(-c3ccccc3)c(N3CCOCC3)n2)cc1 | -30%
CCN(CC)S(=O)(=O)c1cccc(C(=O)Nc2nc3cc4c(cc3s2)OCCO4)c1 | 0.652%
O=C(CN1CCC(n2nnc3cc(F)ccc32)CC1)N1CCCc2ccccc21 | -64.2%
